Where “and” joins values, the source holds several entries; their conditions need not be identical. Equal values may be shown once. Among all 6,400 compounds or so, about 610 (9.5%) were called active. Rule as the data show it: active = activity change below about -70%; inconclusive = no clear call, values can overlap the other calls; inactive = above that. Shown is part of a subset that was picked to be rich in actives. The source holds several records for some structures; these can differ, active in one and inactive in another. *1 amine or outer side, *2 acyl side, *3 side chain or, on linkers, in order; H or OH if unused. Where a SMILES comes first, the peptide text is derived from it. Side-chain parts run from the residue outwards. [ ]: non-standard residue; d: D form. The star is where a group is joined. Ethylenediamine = C(CN[*:2])N[*:1]; Hyp = O=C(O)[C@@H]1C[C@@H](O)CN1; Phg = N[C@H](C(=O)O)c1ccccc1; CO = O=C([*:1])[*:2]; Bn = c1ccc(C*)cc1
Test: Toxoplasma gondii ME49Luc growth in HeLa cells, luciferase, no IFN-y, primary screen (AID 1259421)
Conditions: T. gondii ME49Luc in HeLa, 72 h, stronger effect = lower value, concentration not given here

SMILES | activity change, negative = inhibition
COc1cc(OC)c2c(=O)cc(-c3ccccc3)oc2c1 | 147% (inactive)
COc1cc(O)c2c(=O)c(OC)c(-c3ccc(OC)c(OC)c3)oc2c1 | 3.09% (inactive)
O=C(Nc1ccc(O)cc1)c1ccccc1O | 30.3% (inactive)
COc1cccc(C=NC=Nc2cccc(OC)c2)c1 | 10.3% (inactive)
Cn1nnc(-c2ccc(-c3ccc(N4C[C@H](CO)OC4=O)cc3F)cn2)n1 | 60.5% (inactive)
CCn1c(=O)n(C2=C(CO)CN(CC3CCCCCCC3)CC2)c2ccccc21 | 12.4% (inactive) and -0.696% (inactive)
OC[C@@]1(O)OC[C@@H](O)[C@@H](O)[C@@H]1O | 7.13% (inactive)
Cc1cccc(-c2[nH]c(C(C)(C)C)nc2-c2ccc3c(c2)OCO3)n1 | -75.7% (active)
CC(C)Cc1ccc([C@@H](C)C(=O)NS(C)(=O)=O)cc1 | 0.904% (inactive)
CN1C/C=C/CCOc2cccc(c2)-c2ccnc(n2)Nc2cccc(c2)C1 | -90% (active)
CC(=O)OCC(=O)[C@@]1(O)CCC2C3CCC4=CC(=O)CC[C@]4(C)C3[C@@H](O)C[C@@]21C (stereo not given in full) | -6.4% (inactive) and -14.3% (inactive)
CCC1(c2cnc[nH]2)Cc2ccccc2C1 | 52.1% (inactive)
CO[C@H]1C(=O)[C@@]2(C)[C@H]([C@@H](OC(=O)c3ccccc3)[C@@]3(O)C[C@H](OC(=O)[C@H](O)[C@@H](NC(=O)OC(C)(C)C)c4ccccc4)C(C)=C1C3(C)C)[C@]1(OC(C)=O)CO[C@@H]1C[C@H]2OC | -82.6% (active)
C[C@@H]1CC2C3CCC4=CC(=O)C=C[C@]4(C)[C@@]3(F)[C@@H](O)C[C@]2(C)[C@@]1(O)C(=O)CO (stereo not given in full) | -4.17% (inactive)
CC(C)c1ccc2c(c1)CCC1C(C)(C(N)=O)CCCC21C (stereo not given) | 39.8% (inactive)
c1ccc(CNc2nc(NCc3ccccc3)c3ccccc3n2)cc1 | -83.6% (active)
O=C(O)c1ccc(NC(=O)[C@H](Cc2ccc(O)cc2)NC(=O)c2ccccc2)cc1 | 10.1% (inactive)
Cc1ccc(C(=O)N(CCCN)[C@@H](c2oc3cc(Cl)ccc3c(=O)c2Cc2ccccc2)C(C)C)cc1 | -80.4% (active)
O=c1[nH]c(=O)n([C@H]2CC(O)[C@@H](CO)O2)cc1C(F)(F)F (stereo not given in full) | 7.06% (inactive)
CN(C)N=Nc1ccc(C(=O)O)cc1 | 17.4% (inactive)
CCC[C@@H]1C[C@@H](C(=O)N[C@@H](C2O[C@H](SC)[C@H](O)[C@@H](O)[C@H]2O)[C@H](C)Cl)N(C)C1 (stereo not given in full) | -0.424% (inactive)
O=c1oc(-c2ccc(C(F)(F)F)cc2)nn1Cc1cc(Cl)ccc1O | 24.7% (inactive) and -12.8% (inactive)
COc1ccc(C[C@H](N)C(=O)N[C@@H]2[C@@H](CO)OC(n3cnc4c(N(C)C)ncnc43)[C@@H]2O)cc1 (stereo not given in full) | -80.4% (active) and -91% (active)
OCCn1cc(-c2ccc3c(c2)CC/C3=N\O)c(-c2ccncc2)n1 | -63.9% (inactive) and -44.3% (inactive)
C#CC1(O)CCC2C3CCC4=Cc5oncc5CC4(C)C3CCC21C (stereo not given) | -93.9% (active)

SMILES | activity change, negative = inhibition
Cc1cc(C)c2c(c1)[C@@H](N(Cc1cc(C(F)(F)F)cc(C(F)(F)F)c1)c1nnn(C)n1)CCCN2CC1CCC(C(=O)O)CC1 (stereo not given in full) | -80.5% (active)
Cl/C(=C/n1cncn1)c1ccc(Cl)cc1Cl | -5.43% (inactive)
COc1cc([C@@H]2c3cc4c(cc3[C@H](O)[C@H]3COC(=O)[C@@H]23)OCO4)cc(OC)c1OC | -71% (active)
CC(C)(C)c1ccc(C(=O)CCCN2CCC(OC(c3ccccc3)c3ccccc3)CC2)cc1 | -87.2% (active)
CC1(C)C(=O)[C@@H]2C[C@@]3(O)C4=CC(=O)O[C@@H](c5ccoc5)[C@]4(C)CCC3[C@@](C)(C2=O)[C@H]1CC(=O)O (stereo not given in full) | 0.589% (inactive)
COC(=O)Cc1cccn1C | 10.9% (inactive)
OCCN1CCN(CC/C=C2/c3ccccc3Sc3ccc(C(F)(F)F)cc32)CC1 | -74.2% (active)
COc1cc2oc3cc(OC)c(OC)c(CC=C(C)C)c3c(=O)c2c(O)c1CC=C(C)C | 7.82% (inactive)
CC1(C)[C@@H](O)CC[C@]2(C)[C@H]3C(=O)C=C4[C@@H]5C[C@@](C)(C(=O)O)CC[C@]5(C)CC[C@@]4(C)[C@]3(C)CC[C@@H]12 | 6.44% (inactive)
CS(=O)(=O)c1ccc(Cn2c3c(c4cc(F)cc(F)c42)CCCC3CC(=O)O)cc1 (stereo not given) | 1.13% (inactive) and 1.18% (inactive)
Nc1[nH]c(=O)ncc1F | 8.39% (inactive) and -90.4% (active)
CC(=O)Nc1cccc(-n2c(=O)n(C3CC3)c(=O)c3c(Nc4ccc(I)cc4F)n(C)c(=O)c(C)c32)c1 | 19.3% (inactive)
C[C@@H]1C(=O)O[C@H]2CC34[C@H]5C[C@@H](C(C)(C)C)[C@]36[C@@H](OC(=O)[C@@H]6O)O[C@@]4(C(=O)O5)[C@]21O (stereo not given in full) | 5.52% (inactive)
C=C1/C(=C\C=C2/CCC[C@]3(C)[C@@H]([C@H](C)CC[C@@H](O)C(C)C)CC[C@@H]23)C[C@@H](O)C[C@@H]1O | 3.62% (inactive)
CCS(=O)(=O)N1CCN(c2ccc(Nc3ncc(C(N)=O)c(NC4CC4)n3)cc2)CC1 | -79.3% (active)
COc1cc(CCC(C)=O)ccc1O | 7.65% (inactive)
CC1(C)CC[C@]2(C(=O)O)CC[C@]3(C)C(=CCC4[C@@]5(C)CC[C@H](O)[C@@](C)(CO)C5CC[C@]43C)C2C1 (stereo not given in full) | 4.93% (inactive)
CCOC(=O)[C@H](C)C[C@@H](Cc1ccc(-c2ccccc2)cc1)NC(=O)CCC(=O)O | 5.47% (inactive)
NCCCC[C@@H]1NC(=O)[C@@H](Cc2c[nH]c3ccccc23)NC(=O)[C@H](c2ccccc2)NC(=O)[C@@H]2C[C@@H](OC(=O)NCCN)CN2C(=O)[C@H](Cc2ccccc2)NC(=O)[C@H](Cc2ccc(OCc3ccccc3)cc2)NC1=O (cyclo([Hyp]([CO-Ethylenediamine])[Phg][dW]KY(Bn)F)) | 9.07% (inactive)
COc1cccc2c1C(=O)c1c(O)c3c(c(O)c1C2=O)CC(O)(C(=O)CO)CC3OC1CC(N)C(O)C(C)O1 (stereo not given) | -89.5% (active)
CC1(C)CC(=O)c2c(C(F)(F)F)nn(-c3ccc(C(N)=O)c(NC4CCC(OC(=O)CN)CC4)c3)c2C1 (stereo not given) | -75.4% (active)
OCc1cc2c(cn1)[nH]c1ccccc12 | 12.8% (inactive)
CN(C)C(=O)C(=O)c1cn(C)c2cc(Cl)c(C(=O)N3CCC(Cc4ccc(F)cc4)CC3)cc12 | -34.4% (inactive)
O=C(c1ccc(OCCCc2cnc[nH]2)cc1)C1CC1 | 31.1% (inactive)
C[C@H]1CC2C3CCC4=CC(=O)C=C[C@]4(C)[C@@]3(F)[C@@H](O)C[C@]2(C)[C@@]1(O)C(=O)COP(=O)(O)O (stereo not given in full) | -6.5% (inactive)

SMILES | activity change, negative = inhibition
C[C@@H]1O[C@@H](Oc2c(-c3cc(O)c(O)c(O)c3)oc3cc(O)cc(O)c3c2=O)[C@@H](O)[C@H](O)[C@H]1O | 8.81% (inactive)
CC1(C)CCC(c2ccc(Cl)cc2)=C(CN2CCN(c3ccc(C(=O)NS(=O)(=O)c4ccc(N[C@H](CCN5CCOCC5)CSc5ccccc5)c(S(=O)(=O)C(F)(F)F)c4)cc3)CC2)C1 | -89% (active)
c1ccc(C(NCCNC(c2ccccc2)c2ccccc2)c2ccccc2)cc1 | -24.5% (inactive) and -4.76% (inactive)
CCCc1ncc(C(=O)O)s1 | 6.47% (inactive)
CCC[C@@H]1C[C@@H](C(=O)N[C@H]([C@H]2O[C@H](SC)[C@H](O)[C@@H](O)[C@H]2O)[C@H](C)O)N(C)C1 | -17.1% (inactive)
CC1(C)O[C@@H]2CC3C4C[C@H](F)C5=CC(=O)C=C[C@]5(C)[C@@]4(F)[C@@H](O)C[C@]3(C)[C@]2(C(=O)CO)O1 (stereo not given in full) | -11.6% (inactive)
CC(C)C[C@H](NC(=O)CNC(=O)c1cc(Cl)ccc1Cl)B1OC(=O)CC(CC(=O)O)(C(=O)O)O1 (stereo not given in full) | -87.8% (active)
COC(=O)[C@H](Cc1ccc([N+](=O)[O-])cc1)NC(=O)c1cccc2ccccc12 | 3.56% (inactive)
CN(C)Cc1ccc(-c2nc3cccc4c3n2CCNC4=O)cc1 | 4.67% (inactive)
CCCOc1ccc2nc(NC(=O)OC)sc2c1 | 106% (inactive)
O=c1cc(-c2ccccc2O)oc2cc(O)ccc12 | 190% (inactive)
O=C(Cc1ccccc1)Nc1nc2ccc(Cl)cc2c2nc(-c3ccco3)nn12 | 2.82% (inactive) and 3.45% (inactive)
CN(C)Cc1cccc(N=C(c2ccccc2)c2c(O)[nH]c3cc(C(N)=O)ccc23)c1 | 9.28% (inactive) and -68.3% (inactive)
O=[N+]([O-])c1nccn1CC(O)CN1CCCCC1 (stereo not given) | -0.914% (inactive)
C[C@H](/C=C/[C@H](C)C(C)(C)O)[C@H]1CC[C@H]2/C(=C/C=C3C[C@@H](O)C[C@H](O)C3)CCC[C@]12C | 20.9% (inactive)
COC(=O)NC(C)CNc1nccc(-c2cn(C(C)C)nc2-c2cc(Cl)cc(NS(C)(=O)=O)c2F)n1 (stereo not given) | -71.5% (active)
COC(=O)NC(C(=O)N[C@@H](Cc1ccccc1)C(O)CN(Cc1ccc(-c2ccccn2)cc1)NC(=O)C(NC(=O)OC)C(C)(C)C)C(C)(C)C (stereo not given in full) | -10.1% (inactive)
NC(N)=NC(=O)c1nc(Cl)c(N2CCCCCC2)nc1N | 3.26% (inactive)
O=C(CCCCCCNC(=O)c1cnc(N(c2ccccc2)c2ccccc2)nc1)NO | -10.9% (inactive)
CC(C)(CO)C(O)C(=O)NCCC(=O)NCCSSCCNC(=O)CCNC(=O)C(O)C(C)(C)CO (stereo not given) | 0.59% (inactive)
OC1O[C@@H]2COC(c3ccccc3)O[C@H]2[C@H](O)[C@H]1O (stereo not given in full) | 36.7% (inactive)
CC(C)O.CC(C)O.CC(C)O.[In] | 12.3% (inactive)
C=C[C@@]1(C)CC(=O)[C@]2(O)[C@@]3(C)[C@@H](O)CCC(C)(C)[C@@H]3[C@H](O)[C@H](OC(=O)CCCN3CCN(C)CC3)[C@@]2(C)O1 | -10.4% (inactive)
Cc1[nH]c(/C=C2\C(=O)Nc3ccc(S(=O)(=O)N(C)c4cccc(Cl)c4)cc32)c(C)c1C(=O)N1CCN(C)CC1 | -35.8% (inactive)
O=C(c1ccc(C(=O)N2CCC(N3CCCC3)CC2)c(Nc2ccccc2)c1)N1CCC(N2CCCC2)CC1 | -4.76% (inactive)

Reference: PubChem BioAssay AID1259421 (Broad Institute, 2018)
